From PubChem BioAssay (EPA / NIEHS) come the findings set out here.

The term AC50 denotes the concentration at which the activity in the assay is half-maximal.

In assay [1] the target is Bile acid receptor (Homo sapiens) (UniProt Q96RI1). Description: ATG_IR1_CIS: Attagene CIS-FACTORIAL HepG2 Assay for human Nuclear Receptor Subfamily 1 Group H Member 4 (NR1H4), IR1 submotif (AID 2282946). As to conditions: IR1 reporter transcription, actives raise or lower the signal. The gist of the method: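 Readout: reporter transcript levels by RT-PCR with fluorescent capillary electrophoresis, from HepG2 cells transiently transfected with multiplexed cis-regulated reporters and dosed 24 h. Gain- or loss-of-signal fitted versus DMSO negative control.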
Chain of Bile acid receptor (Homo sapiens) (Q96RI1 whole entry, looked up): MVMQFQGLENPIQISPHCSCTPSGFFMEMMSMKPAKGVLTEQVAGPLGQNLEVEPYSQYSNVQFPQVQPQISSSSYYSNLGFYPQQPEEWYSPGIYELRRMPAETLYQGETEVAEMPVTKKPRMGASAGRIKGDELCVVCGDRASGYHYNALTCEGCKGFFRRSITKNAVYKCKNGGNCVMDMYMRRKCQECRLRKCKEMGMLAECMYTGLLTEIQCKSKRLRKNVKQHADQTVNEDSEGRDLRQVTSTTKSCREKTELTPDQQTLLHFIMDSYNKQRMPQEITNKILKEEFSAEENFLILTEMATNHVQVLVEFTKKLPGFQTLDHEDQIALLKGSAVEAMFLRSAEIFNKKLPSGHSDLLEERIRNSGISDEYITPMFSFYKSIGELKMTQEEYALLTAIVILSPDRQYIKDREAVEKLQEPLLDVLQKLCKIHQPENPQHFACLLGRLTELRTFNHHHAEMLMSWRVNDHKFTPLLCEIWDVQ

A short description of assay [2]: ATG_GRE_CIS: Attagene CIS-FACTORIAL HepG2 Assay for human Glucocorticoid Response Elements (GRE) (AID 2282947). As to conditions: HepG2 GRE cis-reporter, Attagene multiplex mRNA; actives raise or lower the signal. The gist of the method: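 Cells (HepG2) bearing transfected cis-promoter reporter transcription units were treated with chemical for 24 hours. Reporter mRNA was measured via RT-PCR with capillary electrophoresis, and activity was fitted in both directions relative to DMSO.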

The nature of assay [3]: ATG_ISRE_CIS: Attagene CIS-FACTORIAL HepG2 Assay for human Interferon Regulatory Factor 1 (IRF1) binding to an Interferon-Stimulated Response Element (ISRE) (AID 2282948). Conditions: HepG2 ISRE cis-reporter (Attagene), mRNA transcription readout; actives raise or lower the signal. The gist of the method: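 Multiplexed mRNA reporter readout in human liver HepG2 cells: cis-element-driven reporters transfected, compound added for 24 h, transcripts amplified, fluorescently labelled and sized by capillary electrophoresis; curve fitting bidirectional against DMSO.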

Assay [4] is described as follows: ATG_M_32_CIS: Attagene CIS-FACTORIAL HepG2 Assay for M32 Transcription Factor (Internal Marker) (AID 2282949).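 Note: background control marker of the multiplexed CIS panel rather than a real target.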 As to conditions: HepG2 Attagene cis-factorial M32 reporter, mRNA; actives raise or lower the signal. The gist of the method:
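HepG2 human liver cells transiently transfected with cis-promoter-driven multiple reporter transcription units, dosed 24 h. Reporter mRNA quantified by RT-PCR, FAM-labelled primer extension, HpaI digest and capillary electrophoresis; bidirectional fit versus DMSO baseline.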

Assay [5] can be described thus: ATG_M_06_CIS: Attagene CIS-FACTORIAL HepG2 Assay for M06 Transcription Factor (Internal Marker) (AID 2282950). As to conditions: HepG2 Attagene CIS-FACTORIAL M06 internal marker reporter; actives raise or lower the signal. The gist of the method:
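Fluorescence-labelled RT-PCR products from cis-promoter reporter units, cut with HpaI and resolved by capillary electrophoresis, give the signal. Cells are human HepG2, dosed for 24 h. Serves as background control, fitted relative to DMSO.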

In assay [6] the target is Hepatocyte nuclear factor 6 (Homo sapiens) (UniProt Q9UBC0). Briefly: ATG_HNF6_CIS: Attagene CIS-FACTORIAL HepG2 Assay for human Hepatocyte Nuclear Factor 6 (HNF6) (AID 2282952). Conditions: HepG2 Attagene cis-factorial HNF6 reporter transcription; actives raise or lower the signal. The gist of the method: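 Twenty-four-hour chemical treatment of reporter-transfected HepG2 cells precedes RNA isolation, DNase-treated reverse transcription and PCR of reporter sequences. Labelled fragments are sized by capillary electrophoresis and fitted bidirectionally versus DMSO.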
Chain of Hepatocyte nuclear factor 6 (Homo sapiens) (Q9UBC0 whole entry, looked up, the tested form may be a part): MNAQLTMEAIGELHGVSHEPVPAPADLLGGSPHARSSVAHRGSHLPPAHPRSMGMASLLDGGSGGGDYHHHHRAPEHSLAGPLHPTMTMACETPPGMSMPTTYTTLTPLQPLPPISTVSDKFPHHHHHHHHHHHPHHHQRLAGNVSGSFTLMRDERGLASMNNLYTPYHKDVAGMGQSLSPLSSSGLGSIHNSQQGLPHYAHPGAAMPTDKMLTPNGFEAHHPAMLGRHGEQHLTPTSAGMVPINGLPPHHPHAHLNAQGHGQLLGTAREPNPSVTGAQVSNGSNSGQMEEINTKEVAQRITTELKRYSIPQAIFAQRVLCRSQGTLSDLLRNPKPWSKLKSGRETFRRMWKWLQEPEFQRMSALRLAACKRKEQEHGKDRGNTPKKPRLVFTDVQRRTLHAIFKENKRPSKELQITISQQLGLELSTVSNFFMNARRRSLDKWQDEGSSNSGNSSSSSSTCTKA

The target in assay [7] is Heat shock factor protein 1 (Homo sapiens) (UniProt Q00613). Description: ATG_HSE_CIS: Attagene CIS-FACTORIAL HepG2 Assay for human Heat Shock Transcription Factor 1 (HSE) (AID 2282953). Conditions: HepG2 HSE cis-reporter, Attagene RNA transcription; actives raise or lower the signal. The gist of the method:
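After a 24 h incubation with test chemical, transfected HepG2 cells were harvested for RNA; reporter transcripts were measured by RT-PCR and capillary electrophoresis. Values reflect gain or loss of signal relative to DMSO.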

The nature of assay [8]: ATG_MRE_CIS: Attagene CIS-FACTORIAL HepG2 Assay for human Metal Responsive Element (MRE) (AID 2282954). As to conditions: HepG2 MRE cis-reporter transcription, Attagene multiplex; actives raise or lower the signal. Summed up: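 Cells were transfected with cis-promoter reporter transcription units, then dosed for 24 h. RNA was reverse-transcribed, amplified, fluorescently labelled and resolved by capillary electrophoresis, and activity was fitted in both directions relative to DMSO.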

A short description of assay [9]: ATG_PBREM_CIS: Attagene CIS-FACTORIAL HepG2 Assay for human Phenobarbital-responsive Enhancer Module (PBREM) (AID 2282955). As to conditions: HepG2 PBREM cis-reporter, Attagene multiplexed transcription; actives raise or lower the signal. Summed up:
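Fluorescence of labelled reporter cDNA fragments, resolved by capillary electrophoresis, gives mRNA induction in transfected HepG2 cells treated for 24 h; DMSO serves as negative control and baseline.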

The target of assay [10] is Paired box protein Pax-6 (Homo sapiens) (UniProt P26367). Briefly: ATG_Pax6_CIS: Attagene CIS-FACTORIAL HepG2 Assay for human Paired Box 6 (PAX6) (AID 2282956). Conditions: HepG2 CIS-FACTORIAL PAX6 reporter transcription, RNA readout; actives raise or lower the signal. The gist of the method: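 Fluorescent RT-PCR products separated by capillary electrophoresis report PAX6-linked promoter mRNA in HepG2 cells 24 h post-dose. Curves fitted bidirectionally, DMSO as negative control.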
Chain of Paired box protein Pax-6 (Homo sapiens) (P26367 whole entry, looked up): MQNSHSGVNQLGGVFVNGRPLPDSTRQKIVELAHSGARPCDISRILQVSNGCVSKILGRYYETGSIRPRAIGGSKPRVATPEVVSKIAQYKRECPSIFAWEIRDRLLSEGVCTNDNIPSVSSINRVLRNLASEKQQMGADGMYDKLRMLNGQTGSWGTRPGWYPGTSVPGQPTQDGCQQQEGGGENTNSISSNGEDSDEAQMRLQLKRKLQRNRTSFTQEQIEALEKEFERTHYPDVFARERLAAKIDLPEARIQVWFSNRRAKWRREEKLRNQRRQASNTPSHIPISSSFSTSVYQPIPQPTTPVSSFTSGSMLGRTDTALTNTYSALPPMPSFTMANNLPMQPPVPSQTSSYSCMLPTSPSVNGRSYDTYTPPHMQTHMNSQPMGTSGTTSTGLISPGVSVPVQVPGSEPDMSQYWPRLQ

The nature of assay [11]: ATG_PXRE_CIS: Attagene CIS-FACTORIAL HepG2 Assay for human Pregnane X Receptor Element (PXRE) (AID 2282957). Conditions: HepG2 Attagene CIS-FACTORIAL PXRE reporter, mRNA; actives raise or lower the signal. Summed up: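 Bidirectional activity, baselined to DMSO, derived from reporter mRNA fluorescence (RT-PCR plus capillary electrophoresis) in HepG2 cells bearing cis-promoter reporter units, 24 h exposure.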

Assay [12] can be described thus: ATG_PPRE_CIS: Attagene CIS-FACTORIAL HepG2 Assay for human Peroxisome Proliferator-activated Response Element (PPRE) (AID 2282958). As to conditions: HepG2 PPRE cis-element reporter, Attagene transcription factor profiling; actives raise or lower the signal. The gist of the method:
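Cells are first transfected transiently with the multiplexed reporter library, then dosed for 24 h. Total RNA is reverse-transcribed, amplified, fluorescently end-labeled and HpaI-cut before capillary electrophoresis; activity is fitted bidirectionally against DMSO controls.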

A short description of assay [13]: ATG_RORE_CIS: Attagene CIS-FACTORIAL HepG2 Assay for human RAR-related Orphan Receptor Element (RORE) (AID 2282959). As to conditions: HepG2 Attagene cis-factorial RORE reporter, mRNA; actives raise or lower the signal. Summed up: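 Cells were HepG2 carrying transfected cis-regulated reporter constructs, dosed for 24 hours. Total RNA was reverse-transcribed and reporter cDNA amplified, fluorescently labeled and sized by capillary electrophoresis. Activity was fitted bidirectionally relative to DMSO.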

Assay [14] can be described thus: ATG_Sox_CIS: Attagene CIS-FACTORIAL HepG2 Assay for human SRY-box transcription factor (SOX) (AID 2282960). Conditions: HepG2 Attagene cis-factorial SOX reporter, mRNA; actives raise or lower the signal. Summed up:
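Transient MRTU transfection of HepG2; 24 h compound incubation; TriZol RNA, oligo(dT) RT, PCR, 6-FAM primer extension, HpaI cut, CE. Bidirectional fit, DMSO = baseline.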

Assay [15] addresses Transcription factor Sp1 (Homo sapiens) (UniProt P08047). Description: ATG_Sp1_CIS: Attagene CIS-FACTORIAL HepG2 Assay for human Specificity Protein 1 (Sp1) (AID 2282961). As to conditions: HepG2 Sp1 cis-reporter transcription, actives raise or lower the signal. Summed up:
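Endogenous Sp1 activity was gauged in human liver HepG2 cells bearing transfected reporter units under a cis-regulating promoter. After 24 h dosing, reporter mRNA was quantified by RT-PCR with capillary electrophoresis, and activity fitted bidirectionally versus DMSO.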

The nature of assay [16]: ATG_SREBP_CIS: Attagene CIS-FACTORIAL HepG2 Assay for human Sterol Regulatory Element Binding (SREBP) (AID 2282962). Conditions: HepG2 Attagene cis-factorial SREBP reporter, mRNA; actives raise or lower the signal. The gist of the method: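 Endogenous factor activity is measured in HepG2 through multiplexed reporter units under cis-element control. Following a 24 h incubation, reporter transcripts are reverse-transcribed, PCR-amplified and sized by capillary electrophoresis; activity is fitted in both directions relative to DMSO.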

The target in assay [17] is Signal transducer and activator of transcription 3 (Homo sapiens) (UniProt P40763). Description: ATG_STAT3_CIS: Attagene CIS-FACTORIAL HepG2 Assay for human Signal Transducer and Activator of Transcription 3 (STAT3) (AID 2282963). Conditions: HepG2, Attagene cis-factorial STAT3 reporter transcription; actives raise or lower the signal. Summed up: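 HepG2, MRTU-transfected, 24 h dosing. RNA → RT → PCR → FAM label → HpaI → CE. Bidirectional fit vs DMSO.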
Chain of Signal transducer and activator of transcription 3 (Homo sapiens) (P40763 whole entry, looked up): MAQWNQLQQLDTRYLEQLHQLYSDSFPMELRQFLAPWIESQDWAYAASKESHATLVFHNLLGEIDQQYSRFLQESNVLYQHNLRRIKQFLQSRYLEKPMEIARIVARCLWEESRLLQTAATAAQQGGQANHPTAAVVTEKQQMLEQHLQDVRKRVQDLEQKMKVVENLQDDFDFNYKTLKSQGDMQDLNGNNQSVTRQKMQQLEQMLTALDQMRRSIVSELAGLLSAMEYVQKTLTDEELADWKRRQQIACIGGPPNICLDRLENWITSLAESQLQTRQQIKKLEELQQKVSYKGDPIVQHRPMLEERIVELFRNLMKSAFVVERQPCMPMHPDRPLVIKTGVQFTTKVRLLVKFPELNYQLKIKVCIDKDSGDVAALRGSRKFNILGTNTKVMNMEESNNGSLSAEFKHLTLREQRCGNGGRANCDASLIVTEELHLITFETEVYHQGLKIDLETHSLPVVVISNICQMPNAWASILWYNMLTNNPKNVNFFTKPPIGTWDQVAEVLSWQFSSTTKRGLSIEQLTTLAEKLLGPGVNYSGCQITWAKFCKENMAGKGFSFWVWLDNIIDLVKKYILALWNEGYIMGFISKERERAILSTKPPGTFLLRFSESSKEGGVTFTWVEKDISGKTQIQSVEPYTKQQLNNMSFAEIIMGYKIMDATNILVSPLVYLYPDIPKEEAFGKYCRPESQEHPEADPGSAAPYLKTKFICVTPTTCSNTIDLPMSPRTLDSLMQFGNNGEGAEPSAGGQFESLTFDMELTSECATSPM

Assay [18] can be described thus: ATG_TCF_b_cat_CIS: Attagene CIS-FACTORIAL HepG2 Assay for human T-Cell-Factor with beta-catenin (TCF/b-cat) (AID 2282965). As to conditions: HepG2 TCF/beta-catenin cis-reporter transcription, actives raise or lower the signal. The gist of the method:
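Using capillary electrophoresis as the read-out, labelled reporter cDNA fragments from transiently transfected HepG2 were sized and quantified. Exposure lasted 24 hours; activity in either direction was referenced to DMSO.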

Assay [19] can be described thus: ATG_TA_CIS: Attagene CIS-FACTORIAL HepG2 Assay for human TA Basal Promoter (AID 2282964). As to conditions: HepG2 Attagene CIS-factorial TA basal promoter reporter; actives raise or lower the signal. Summed up:
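Multiplexed mRNA reporter assay, HepG2, 24 h. Reporter cDNA amplified, 6-FAM primer-extended, HpaI-cut, CE-sized; DMSO = negative control and baseline.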

Assay [20] concerns the target Hypoxia-inducible factor 1-alpha (Homo sapiens) (UniProt Q16665). Briefly: ATG_HIF1a_CIS: Attagene CIS-FACTORIAL HepG2 Assay for human Hypoxia Inducible Factor 1 (HIF1A) (AID 2282951). As to conditions: HepG2 Attagene cis-factorial HIF1a reporter transcription; actives raise or lower the signal. Summed up: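 Measures endogenous transcription-factor activity through cis-regulated reporter mRNA in HepG2. Cells dosed 24 h; transcripts quantified by RT-PCR with 6-FAM-labelled products separated by capillary electrophoresis; DMSO serves as negative control.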

Where “and” joins values, the source holds several entries; their conditions need not be identical. Equal values may be shown once. Where a structure was tested more than once in an assay, its records may differ in their call. Calls of active or inactive are those of the source. Rule for the calls: active = hit-call score of the fitted dose curve at least 0.9, where 1 is the maximum; inactive = score below 0.9.

Chain of Transcription factor Sp1 (Homo sapiens) (P08047 whole entry, looked up): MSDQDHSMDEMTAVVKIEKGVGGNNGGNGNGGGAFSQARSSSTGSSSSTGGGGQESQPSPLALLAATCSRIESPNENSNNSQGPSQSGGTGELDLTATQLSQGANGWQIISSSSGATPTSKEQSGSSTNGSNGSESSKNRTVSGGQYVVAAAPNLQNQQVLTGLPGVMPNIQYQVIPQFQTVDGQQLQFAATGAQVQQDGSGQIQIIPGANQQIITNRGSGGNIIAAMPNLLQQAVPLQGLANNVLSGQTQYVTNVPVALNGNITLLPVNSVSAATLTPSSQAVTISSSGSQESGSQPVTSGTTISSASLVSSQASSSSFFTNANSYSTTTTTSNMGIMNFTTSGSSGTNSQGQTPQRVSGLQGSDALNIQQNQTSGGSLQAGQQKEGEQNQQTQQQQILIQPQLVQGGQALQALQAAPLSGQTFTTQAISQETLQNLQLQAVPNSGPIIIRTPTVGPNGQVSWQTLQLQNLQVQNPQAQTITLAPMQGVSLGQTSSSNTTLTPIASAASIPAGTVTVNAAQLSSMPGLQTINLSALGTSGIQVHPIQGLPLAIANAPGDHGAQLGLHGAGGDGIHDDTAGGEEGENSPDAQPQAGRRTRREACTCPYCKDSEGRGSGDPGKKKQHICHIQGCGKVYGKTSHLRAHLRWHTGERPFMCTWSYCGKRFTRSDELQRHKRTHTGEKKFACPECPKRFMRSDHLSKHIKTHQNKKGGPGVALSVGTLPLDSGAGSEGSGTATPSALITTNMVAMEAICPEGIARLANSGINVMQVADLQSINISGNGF
Chain of Heat shock factor protein 1 (Homo sapiens) (Q00613 whole entry, looked up): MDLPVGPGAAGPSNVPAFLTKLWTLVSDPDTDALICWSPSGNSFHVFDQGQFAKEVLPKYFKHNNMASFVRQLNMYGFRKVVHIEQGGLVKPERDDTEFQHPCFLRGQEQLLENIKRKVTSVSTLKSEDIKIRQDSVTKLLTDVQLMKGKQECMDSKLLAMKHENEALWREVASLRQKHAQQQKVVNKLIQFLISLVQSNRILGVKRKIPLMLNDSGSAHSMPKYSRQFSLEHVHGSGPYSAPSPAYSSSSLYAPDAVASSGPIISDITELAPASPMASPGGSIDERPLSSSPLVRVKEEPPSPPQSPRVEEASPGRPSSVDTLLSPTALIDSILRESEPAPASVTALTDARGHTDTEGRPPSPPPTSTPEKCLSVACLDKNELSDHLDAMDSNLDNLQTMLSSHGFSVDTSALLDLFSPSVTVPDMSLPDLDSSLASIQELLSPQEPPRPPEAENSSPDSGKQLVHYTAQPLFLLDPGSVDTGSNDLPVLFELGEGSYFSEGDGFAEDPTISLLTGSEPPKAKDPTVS
Chain of Hypoxia-inducible factor 1-alpha (Homo sapiens) (Q16665 whole entry, looked up): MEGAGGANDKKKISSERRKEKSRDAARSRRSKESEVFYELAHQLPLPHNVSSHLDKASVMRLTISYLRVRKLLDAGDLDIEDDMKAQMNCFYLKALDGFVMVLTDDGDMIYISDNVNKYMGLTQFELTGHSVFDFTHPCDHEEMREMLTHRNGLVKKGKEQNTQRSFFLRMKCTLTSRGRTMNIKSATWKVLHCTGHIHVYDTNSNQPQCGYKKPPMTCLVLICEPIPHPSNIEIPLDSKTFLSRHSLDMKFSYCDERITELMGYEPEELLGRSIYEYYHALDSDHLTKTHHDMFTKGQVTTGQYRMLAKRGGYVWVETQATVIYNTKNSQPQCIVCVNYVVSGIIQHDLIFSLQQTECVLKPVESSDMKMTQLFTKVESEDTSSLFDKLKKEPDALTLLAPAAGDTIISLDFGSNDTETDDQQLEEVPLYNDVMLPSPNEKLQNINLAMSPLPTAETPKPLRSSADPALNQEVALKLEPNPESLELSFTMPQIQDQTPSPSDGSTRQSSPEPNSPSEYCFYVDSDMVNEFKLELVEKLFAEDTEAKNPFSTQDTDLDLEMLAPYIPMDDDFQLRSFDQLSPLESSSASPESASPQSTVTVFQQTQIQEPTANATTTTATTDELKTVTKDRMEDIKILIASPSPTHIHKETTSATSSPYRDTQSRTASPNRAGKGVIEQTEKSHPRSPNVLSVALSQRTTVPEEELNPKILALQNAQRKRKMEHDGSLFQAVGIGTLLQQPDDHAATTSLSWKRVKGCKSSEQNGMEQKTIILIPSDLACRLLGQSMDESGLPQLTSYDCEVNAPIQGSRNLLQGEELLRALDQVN

For `CN(C)C(=O)C1(N2CCCCC2)CCN(CC[C@@]2(c3ccc(Cl)c(Cl)c3)CN(C(=O)c3ccccc3)CCO2)CC1`, the result in assay [1], in assay [2], in [3], in assay [4], in [5] and in assay [6] was inactive. For the same compound, the result in assay [7], in assay [8], in [9], in assay [10], in [12] and in assay [13] was inactive. The result in [14], in assay [15] and in [17] was inactive. The AC50 in assay [11] was 0.17 µM (active); in [16] it was 0.436 µM (active); in [18], 0.98 µM (active).
Turning to `Cc1cc2c(cc1C(F)(F)F)N(C(=O)Nc1ccc(Oc3cccnc3C)nc1)CC2`, the call in assay [1], in [2], in [3], in [4], in assay [5] and in [6] was inactive. In addition, the compound was classed as inactive in assay [7], in assay [8], in assay [9], in [10], in [11] and in assay [12]. In addition, the compound was classed as inactive in assay [13], in assay [14], in [15], in assay [16], in assay [17] and in assay [19].
In the case of `CCN(Cc1cccnc1)C(=O)c1cccc(Cl)c1[C@]1(C)C(=O)N(Cc2ccc(OC)cc2OC)c2ccc(Cl)cc21`, the result in assay [1], in assay [2], in assay [4], in assay [5], in assay [6] and in assay [12] was inactive. Besides, the outcome in [14], in assay [15] and in assay [17] was inactive. Further, the AC50 is 7.7 µM (active) in assay [3]; 40.4 µM (active) in assay [7]; 7.17 µM (active) in [8]; 1.47 µM (active) in assay [9]; 3.83 µM (active) in assay [10]; 0.143 µM (active) in assay [11]. In addition, in assay [16], the AC50 is 3.23 µM (active).
Take `CCCCCCCCCCCC[N+](C)(C)C`: the compound was classed as inactive in assay [1], in assay [2], in assay [4], in [5], in [20] and in [6]. In addition, the compound was classed as inactive in assay [7], in assay [8], in assay [9], in [10], in assay [11] and in assay [12]. In addition, the outcome in [14], in assay [15] and in assay [17] was inactive. Also, the AC50 is 16.6 µM (active) and 15.3 µM (active) in assay [3]; 33.4 µM (active) in [8]; 1.26 µM (active) in assay [11]; 26.1 µM (active) and 25.6 µM (active) in assay [16].
`CC(=O)N1CCN(c2ccc(OC[C@H]3CO[C@](Cn4ccnc4)(c4ccc(Cl)cc4Cl)O3)cc2)CC1`: the AC50 was 48.5 µM (active) in assay [1]; 15.1 µM (active) in assay [3]; 55.6 µM (active) in [7]; 33.9 µM (active) in assay [8]; 10 µM (active) in assay [10]; 0.942 µM (active) in assay [11]. In addition, the AC50 in [15] was 49.9 µM (active); in [16], 5.24 µM (active); in assay [19] it was 4.84 µM (active). The compound was called inactive in assay [2], in assay [4], in [5], in assay [6], in assay [9] and in assay [12]. The compound was classed as inactive in assay [14] and in [17].
With `O=CCCCC=O`, the compound was called inactive in assay [1], in assay [2], in [3], in assay [4], in [5] and in assay [6]. Besides, the compound was classed as inactive in assay [7], in [8], in assay [9], in assay [10], in assay [11] and in assay [12]. The call in assay [14], in assay [15], in assay [16] and in assay [17] was inactive. Also, the AC50 in [3] is 125 µM (active).
